Sm TGR inh – S. mansoni TGR enzyme inhibition; purified TGR, DTNB reduction, TNB absorbance 405 nm; Potency, µM (top dose mostly 114 µM), inactives show at the top dose activity change, negative = inhibition, most hits filed as inhibitors; 3% of 360,000 active; Q962Y6; note: nearly all actives have a fitted effect of over 60% in size
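Kinetic colorimetric format: TGR-catalysed, NADPH-driven DTNB reduction monitored via TNB absorbance. Enzyme dispensed at 20 nM; compound exposure 15 min at room temperature before reaction start.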
RE007 growth inh – less growth of the S. pombe RE007 Vpr strain; 0.21% of 360,000 active; Potency, µM (highest dose often 92.2 µM), for inactives: at the highest dose activity change, negative = less growth, most hits filed as inhibitors; S. pombe RE007 Vpr strain, BacTiter-Glo ATP luminescence, 24 h; active = well fitted falling curve with a large enough effect; inconclusive = small, poorly fitted or top-dose-only effect; inactive = no such curve, though single readings can be large or run the other way; note: nearly all actives have a fitted effect of over 50% in size
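Fission yeast RE007 carrying one integrated HIV-1 vpr copy, seeded at OD 0.01 in PMG+AL medium with 23 nL pinned compound. Grown 24 h at 30 degrees; viability read by BacTiter-Glo luminescence after 5 min.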
Tb PYK inh – T. brucei pyruvate kinase inhibition. Q57TT1. TbPYK enzyme, Kinase-Glo Plus ATP luminescence, 45 min. Potency, µM (doses to about 76.8 µM), inactives show at the top dose activity, negative = inhibition, usual class: inhibitors. 0.12% of 410,000 active. AID 624173; note: nearly all actives have a fitted effect of over 50% in size
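Quantitative HTS: titrated library compounds versus trypanosomal pyruvate kinase in TEA buffer (pH 7.2) containing KCl, MgCl2, BSA and Tween-20. Reactions were initiated with ADP, 130 uM final. Kinase-Glo Plus luminescence was read after 45 min at RT.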
LmPK inh – blocks Leishmania mexicana pyruvate kinase activity | Q27686 | purified LmPK, Kinase-Glo ATP luminescence, 1 h | Potency, µM (highest dose often 57.5 µM), without a hit: at the highest dose activity change, negative = inhibition, usual class: inhibitors | 0.37% of 290,000 active | AID 1721
Target sequence (Q27686 whole entry, looked up): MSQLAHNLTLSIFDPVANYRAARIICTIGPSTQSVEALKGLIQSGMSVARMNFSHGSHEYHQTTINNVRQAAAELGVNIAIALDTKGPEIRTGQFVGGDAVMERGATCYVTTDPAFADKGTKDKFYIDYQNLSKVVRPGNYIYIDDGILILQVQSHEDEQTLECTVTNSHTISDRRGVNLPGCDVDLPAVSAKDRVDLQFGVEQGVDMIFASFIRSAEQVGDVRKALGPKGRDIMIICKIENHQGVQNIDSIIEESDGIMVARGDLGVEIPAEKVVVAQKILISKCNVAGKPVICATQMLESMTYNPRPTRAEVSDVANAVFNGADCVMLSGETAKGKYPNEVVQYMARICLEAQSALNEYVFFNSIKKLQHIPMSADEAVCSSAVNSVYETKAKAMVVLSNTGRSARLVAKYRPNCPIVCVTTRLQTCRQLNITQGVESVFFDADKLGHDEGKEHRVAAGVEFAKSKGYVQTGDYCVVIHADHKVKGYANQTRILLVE
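Kinase-Glo luminescence read after 1 h RT reaction of 0.1 nM LmPK with 0.5 mM PEP and 0.1 mM ADP. Activity scaled between uninhibited and enzyme-free controls.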
An asterisk follows results filed as active; ? = inconclusive; . = no result shown; [ ] = another dose, or the depositor's remark. This is a sample that favours compounds with a hit; in the whole collection about 3% have one here. Unless noted, calls come from the whole dose curve; as a rule, active = well fitted curve in the direction sought with a large enough effect; inconclusive = small, poorly fitted or top-dose-only effect, or another doubt; inactive = no such curve, though single readings can be large; an effect the other way counts as inactive or inconclusive. % is set by controls: 0 for no effect and ±100 for the full control effect; potency is the fitted concentration of half-maximal effect.

SMILES	Sm TGR inh	RE007 growth inh	Tb PYK inh	LmPK inh
CC1=C(C(=O)Nc2ccccc2Br)C2(CCC(C)CC2)OC1=O (configuration not stated)	-7%	.	0%	.
Cc1nc(CCNC(=O)CC2C(=O)NCCN2Cc2ccccc2F)sc1C (configuration not stated)	-30%	-17%	-6%	-2%
C#C[C@]1(OC(C)=O)CC[C@H]2[C@@H]3CCC4=C/C(=N/O)CC[C@@H]4[C@H]3CC[C@@]21CC	.	.	-8%	.
COc1cccc(Nc2ncc3nc(C)c(=O)n(CCC#N)c3n2)c1	.	.	1%	.
COc1ccc(C2c3[nH]c4ccc(OC)cc4c3CCN2C(=O)Nc2ccccc2)cc1 (configuration not stated)	4%	.	1%	.
CCCCNc1sc(S(=O)(=O)CC)nc1S(=O)(=O)c1ccc(C)cc1	-5%	.	3%	.
CNC(=S)N/N=C/c1ccc(-c2ccc(C(=O)O)cc2)o1	?	?	-26%	14µM*
CCN(CC)c1nn2c(=O)c(C(=O)NCc3ccccc3Br)cnc2s1	4%	.	3%	.
COc1ccc2nc3oc(C(=O)N4CCN(c5cc(C)ccc5C)CC4)cc3cc2c1	89µM*	.	8%	.
CC(C)(C=O)C1=CC(=O)c2ccccc2C1=O	3.2µM*	8.9µM*	?	13µM*
COc1ccccc1NC(=S)NC(=O)CCc1ccccc1	4.5µM*	-6%	-1%	-3%
O=c1c2cc(F)ccc2sn1-c1ccccc1	-30%	11µM*	?	.
O=[N+]([O-])c1ccc(N2CCCCCC2)c2nonc12	1%	-12%	1%	-1%
CCCCN(C)CCNC(=O)C1CCN(c2nc3ccc(CC)cc3s2)CC1	0%	.	-4%	.
CN1CCN(C2=C(Cl)C(=O)C(c3cnc(N4CCCCC4)s3)=C(Cl)C2=O)CC1	-13%	?	1µM*	?
O=C(C=P(c1ccccc1)(c1ccccc1)c1ccccc1)c1ccccc1-c1ccccc1C(=O)C=P(c1ccccc1)(c1ccccc1)c1ccccc1	.	21%	-6%	.
O=C1CC(Sc2ncccn2)C(=O)N1c1ccccc1 (configuration not stated)	?	-11%	2%	4%
CNc1sc(C(=O)c2ccccc2F)c(N)c1-c1nc2ccccc2s1	25µM*	-16%[3.69 µM]	.	-4%
Cc1ccc(C(=O)C2=C(O)C(=O)N(CCCN3CCOCC3)C23C(=O)N(C)c2ccccc23)o1 (configuration not stated)	18%	-9%	-9%	1%
CCC(C)(C)n1nnnc1CN(Cc1cc2cc(OC)ccc2[nH]c1=O)C1CCCC1	6%	-11%	-8%	-1%
CCOC(=O)c1ccccc1NC(=O)Cn1ccn2nc(-c3ccc(OCC)cc3)cc2c1=O	-5%	.	-7%	.
CCOc1ccc(CC(=O)NC2CC(C)(C)N(C)C(C)(C)C2)cc1OCC	0%	-9%	3%	.
O=C(/C=C/c1cccnc1)/C=C/c1cccnc1	3.2µM*	?	-22%	-8%
O=C1CC(N2CCC(C(=O)N3CCCCC3)CC2)C(=O)N1 (configuration not stated)	32µM*	-22%	5%	-2%
Cn1nnc(NC(=S)NC(=O)/C=C/c2ccco2)n1	3.2µM*	-9%	-22%	13%
SMILES	Sm TGR inh	RE007 growth inh	Tb PYK inh	LmPK inh
CCCCCS(=O)(=O)c1oc(-c2cccs2)nc1S(=O)(=O)c1ccc(C)cc1	2.8µM*	.	-8%	.
CCN(CC)CCCNC(=O)c1cc2c(Cl)nc3ccccc3c2s1	-13%	-9%	5%	4%
CCOc1cc(/C=N/NC(=O)C(N)=O)cc(Br)c1O	50µM*	-5%	-8%	-4%
C/C(=N\Nc1ccc(C)c(Cl)c1)c1ccncc1	-28%	-26%	0%	0%
COc1ccc(NC2=C(Cl)C(=O)N(c3ccccc3)C2=O)c(OC)c1	5.6µM*	?	1%	-3%
COc1cc(C(=O)OCC(=O)NCc2ccco2)cc(OC)c1OC	45µM*	-1%	0%	5%
CC(C)C(=O)Nc1ccc(N2CCN(c3ccc(F)cc3)CC2)cc1	0%	4%	-6%	-9%
CC(=O)c1cc(C(=O)Nc2cc(C)cc(C)c2)c2ccccn12	0%	.	-3%	.
COCCNC(=O)Cn1cnc2c(cnn2-c2ccc(OC)cc2)c1=O	2%	2%	5%	-3%
CCc1nn(CCCC(=O)N2CCN(c3cc(Cl)ccc3C)CC2)c(=O)c2cc3occc3n12	-4%	.	-2%	.
CCOC(=O)CCCNC(=O)N1CCc2nc(COc3ccccc3)c3c(c2C1)CO[C@@H](C)C3	.	.	.	-5%[11.5 µM]
NS(=O)(=O)c1ccc(NC(=S)Nc2ccc(C(=O)N3CCCCC3)cc2)cc1	45µM*	-8%	3%	-2%
CCOC(=O)N1CCC(Nc2c(-c3ccccc3)c(=O)c2=O)CC1	45µM*	-14%	5%	-2%
COc1ccc(-c2oc3ncn4nc(-c5ccccc5OC)nc4c3c2-c2ccc(OC)cc2)cc1	-10%	.	1%	.
Cc1ccc(NC(=O)CCC(=O)c2cccs2)nc1	50µM*	-1%	-6%	.
C=CCN=C1NN=C(c2ccc3c(c2)OCCO3)CS1	-14%	0%	-15%	10µM*
CC(C)Oc1ccc(S(=O)(=O)N2CCOCC2)cc1NC(=O)CSc1nnc(C2CC2)n1C	.	21%	3%	.
CCSc1oc(-c2ccco2)nc1S(=O)(=O)c1ccc(C)cc1	40µM*	-1%	1%	0%
O=C(NCc1ccccc1CN1CCCC1)c1cccc(S(=O)(=O)N2CCOCC2)c1	2%	12%	2%	.
CCCCN1C(=O)CC(Sc2ccccc2C(=O)O)C1=O (configuration not stated)	20µM*	-14%	-2%	-2%
O=c1c2ccccc2c(-c2cccc(C(F)(F)F)c2)nn1-c1ccccc1	-6%	-1%	4%	9%
CNc1oc(-c2ccccc2)nc1S(=O)(=O)c1ccc(C)cc1	0%	0%	7%	-7%
Cc1ccc(NP(=O)(c2ccccc2)c2nc3ccccc3s2)cc1 (configuration not stated)	16µM*	-4%	1%	0%
CCOC(=O)[C@H]1[C@H]2COc3ccc(OC)cc3[C@@H]2N2C(=O)CN(Cc3ccc(OC)cc3)C(=O)[C@@]12C	50µM*	0%	0%	.
O=C(Nc1ccccn1)c1onc2c1CCCC2	-3%	10µM*	?	11µM*
CCc1cc(-c2n[nH]c(C)c2-c2ccc3c(c2)OCCO3)c(O)cc1O	.	.	0%	.

Screening data from PubChem.
